Results: the supplement of paper PMC4466140

B1: unnamed (peptide)
chain: PVLPPPRSPNRPTLS

biological target: AgAbp1; assay: SPOT peptide array binding signal intensity (averaged, normalized) (arbitrary units (background-subtracted, floor 0; scale differs between SH3 domains)); higher = stronger binding of the SH3 domain to the peptide
Procedure: (§1)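 GST-tagged SH3 domains from S. cerevisiae (Sc), A. gossypii (Ag), C. albicans (Ca) and S. pombe (Sp) were incubated at 10 ug/ml overnight at 4 C on cellulose SPOT membranes carrying 292 synthetic 15-mer peptides mined from the S. cerevisiae proteome (cysteines replaced by serines). Binding was detected with anti-GST antibody, HRP secondary and chemiluminescence, quantified with Genespotter, and reported as normalized spot intensities averaged over biological replicates.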

Binder	SPOT peptide array binding signal intensity
B1	24

biological target: AgBbc1; assay: as above
Procedure: as §1

Binder	SPOT peptide array binding signal intensity
B1	700

biological target: AgBem1-D1; assay: as above
Procedure: as §1

Binder	SPOT peptide array binding signal intensity
B1	43

biological target: AgBzz1-D1; assay: as above
Procedure: as §1

Binder	SPOT peptide array binding signal intensity
B1	20

biological target: AgBzz1-D2; assay: as above
Procedure: as §1

Binder	SPOT peptide array binding signal intensity
B1	1

biological target: AgCyk3; assay: as above
Procedure: as §1

Binder	SPOT peptide array binding signal intensity
B1	≤ 0

biological target: AgFus1; assay: as above
Procedure: as §1

Binder	SPOT peptide array binding signal intensity
B1	≤ 0

biological target: AgHof1; assay: as above
Procedure: as §1

Binder	SPOT peptide array binding signal intensity
B1	9

biological target: AgHse1; assay: as above
Procedure: as §1

Binder	SPOT peptide array binding signal intensity
B1	≤ 0

biological target: AgLsb1; assay: as above
Procedure: as §1

Binder	SPOT peptide array binding signal intensity
B1	1

biological target: AgLsb4; assay: as above
Procedure: as §1

Binder	SPOT peptide array binding signal intensity
B1	369

biological target: AgMyo5; assay: as above
Procedure: as §1

Binder	SPOT peptide array binding signal intensity
B1	15.5

biological target: AgNbp2; assay: as above
Procedure: as §1

Binder	SPOT peptide array binding signal intensity
B1	1.5

biological target: AgRvs167; assay: as above
Procedure: as §1

Binder	SPOT peptide array binding signal intensity
B1	5.67

biological target: AgSho1; assay: as above
Procedure: as §1

Binder	SPOT peptide array binding signal intensity
B1	≤ 0

biological target: AgSla1-D1-D2; assay: as above
Procedure: as §1

Binder	SPOT peptide array binding signal intensity
B1	≤ 0

biological target: AgSla1-D3; assay: as above
Procedure: as §1

Binder	SPOT peptide array binding signal intensity
B1	0.5

biological target: CaAbp1-D1; assay: as above
Procedure: as §1

Binder	SPOT peptide array binding signal intensity
B1	418

biological target: CaAbp1-D2; assay: as above
Procedure: as §1

Binder	SPOT peptide array binding signal intensity
B1	79

biological target: CaBbc1; assay: as above
Procedure: as §1

Binder	SPOT peptide array binding signal intensity
B1	1660

biological target: CaBem1-D1; assay: as above
Procedure: as §1

Binder	SPOT peptide array binding signal intensity
B1	31

biological target: CaBzz1-D1; assay: as above
Procedure: as §1

Binder	SPOT peptide array binding signal intensity
B1	264

biological target: CaBzz1-D2; assay: as above
Procedure: as §1

Binder	SPOT peptide array binding signal intensity
B1	56

biological target: CaCyk3; assay: as above
Procedure: as §1

Binder	SPOT peptide array binding signal intensity
B1	67

biological target: CaFus1; assay: as above
Procedure: as §1

Binder	SPOT peptide array binding signal intensity
B1	≤ 0

biological target: CaHof1; assay: as above
Procedure: as §1

Binder	SPOT peptide array binding signal intensity
B1	2

biological target: CaHse1; assay: as above
Procedure: as §1

Binder	SPOT peptide array binding signal intensity
B1	1.5

biological target: CaLsb1; assay: as above
Procedure: as §1

Binder	SPOT peptide array binding signal intensity
B1	≤ 0

biological target: CaLsb4; assay: as above
Procedure: as §1

Binder	SPOT peptide array binding signal intensity
B1	1570

biological target: CaMyo5; assay: as above
Procedure: as §1

Binder	SPOT peptide array binding signal intensity
B1	2.5

biological target: CaNbp2; assay: as above
Procedure: as §1

Binder	SPOT peptide array binding signal intensity
B1	126

biological target: CaRvs167; assay: as above
Procedure: as §1

Binder	SPOT peptide array binding signal intensity
B1	114

biological target: CaRvs167-3; assay: as above
Procedure: as §1

Binder	SPOT peptide array binding signal intensity
B1	16.5

biological target: CaSho1; assay: as above
Procedure: as §1

Binder	SPOT peptide array binding signal intensity
B1	≤ 0

biological target: CaSla1-D1-D2; assay: as above
Procedure: as §1

Binder	SPOT peptide array binding signal intensity
B1	110

biological target: CaSla1-D3; assay: as above
Procedure: as §1

Binder	SPOT peptide array binding signal intensity
B1	≤ 0

biological target: ScAbp1; assay: as above
Procedure: as §1

Binder	SPOT peptide array binding signal intensity
B1	47.5

biological target: ScBbc1; assay: as above
Procedure: as §1

Binder	SPOT peptide array binding signal intensity
B1	186

biological target: ScBem1-D1; assay: as above
Procedure: as §1

Binder	SPOT peptide array binding signal intensity
B1	3.5

biological target: ScBzz1-D1; assay: as above
Procedure: as §1

Binder	SPOT peptide array binding signal intensity
B1	20

biological target: ScBzz1-D2; assay: as above
Procedure: as §1

Binder	SPOT peptide array binding signal intensity
B1	10

biological target: ScCyk3; assay: as above
Procedure: as §1

Binder	SPOT peptide array binding signal intensity
B1	≤ 0

biological target: ScFus1; assay: as above
Procedure: as §1

Binder	SPOT peptide array binding signal intensity
B1	≤ 0

biological target: ScHof1; assay: as above
Procedure: as §1

Binder	SPOT peptide array binding signal intensity
B1	63

biological target: ScHse1; assay: as above
Procedure: as §1

Binder	SPOT peptide array binding signal intensity
B1	≤ 0

biological target: ScLsb1; assay: as above
Procedure: as §1

Binder	SPOT peptide array binding signal intensity
B1	284

biological target: ScLsb2; assay: as above
Procedure: as §1

Binder	SPOT peptide array binding signal intensity
B1	4

biological target: ScLsb3; assay: as above
Procedure: as §1

Binder	SPOT peptide array binding signal intensity
B1	4370

biological target: ScLsb4; assay: as above
Procedure: as §1

Binder	SPOT peptide array binding signal intensity
B1	372

biological target: ScMyo3; assay: as above
Procedure: as §1

Binder	SPOT peptide array binding signal intensity
B1	150

biological target: ScMyo5; assay: as above
Procedure: as §1

Binder	SPOT peptide array binding signal intensity
B1	14.5

biological target: ScNbp2; assay: as above
Procedure: as §1

Binder	SPOT peptide array binding signal intensity
B1	16

biological target: ScPex13; assay: as above
Procedure: as §1

Binder	SPOT peptide array binding signal intensity
B1	47

biological target: ScRvs167; assay: as above
Procedure: as §1

Binder	SPOT peptide array binding signal intensity
B1	1120

biological target: ScSho1; assay: as above
Procedure: as §1

Binder	SPOT peptide array binding signal intensity
B1	7

biological target: ScSla1-D1-D2; assay: as above
Procedure: as §1

Binder	SPOT peptide array binding signal intensity
B1	483

biological target: ScSla1-D3; assay: as above
Procedure: as §1

Binder	SPOT peptide array binding signal intensity
B1	12.5

biological target: SpAbp1-D1; assay: as above
Procedure: as §1

Binder	SPOT peptide array binding signal intensity
B1	70

biological target: SpBbc1; assay: as above
Procedure: as §1

Binder	SPOT peptide array binding signal intensity
B1	26

biological target: SpBzz1-D1; assay: as above
Procedure: as §1

Binder	SPOT peptide array binding signal intensity
B1	295

biological target: SpBzz1-D2; assay: as above
Procedure: as §1

Binder	SPOT peptide array binding signal intensity
B1	≤ 0

biological target: SpCyk3; assay: as above
Procedure: as §1

Binder	SPOT peptide array binding signal intensity
B1	1

biological target: SpHof1; assay: as above
Procedure: as §1

Binder	SPOT peptide array binding signal intensity
B1	7.5

biological target: SpHof1-2; assay: as above
Procedure: as §1

Binder	SPOT peptide array binding signal intensity
B1	12.5

biological target: SpHof1-3; assay: as above
Procedure: as §1

Binder	SPOT peptide array binding signal intensity
B1	46.5

biological target: SpHse1; assay: as above
Procedure: as §1

Binder	SPOT peptide array binding signal intensity
B1	108

biological target: SpLsb1; assay: as above
Procedure: as §1

Binder	SPOT peptide array binding signal intensity
B1	866

biological target: SpLsb4; assay: as above
Procedure: as §1

Binder	SPOT peptide array binding signal intensity
B1	3730

biological target: SpMyo1; assay: as above
Procedure: as §1

Binder	SPOT peptide array binding signal intensity
B1	71.2

biological target: SpNbp2; assay: as above
Procedure: as §1

Binder	SPOT peptide array binding signal intensity
B1	8

biological target: SpPex13; assay: as above
Procedure: as §1

Binder	SPOT peptide array binding signal intensity
B1	≤ 0

biological target: SpRvs167; assay: as above
Procedure: as §1

Binder	SPOT peptide array binding signal intensity
B1	1240

biological target: SpSla1-D1-D2; assay: as above
Procedure: as §1

Binder	SPOT peptide array binding signal intensity
B1	≤ 0

biological target: SpSla1-D3; assay: as above
Procedure: as §1

Binder	SPOT peptide array binding signal intensity
B1	≤ 0
